Laboratory results as given in PubChem BioAssay AID488895 (Broad Institute, 2010).
About 120 (0.035%) of roughly 340,000 compounds were called active. For the sample, actives were picked, then their nearest neighbours and some compounds at random. A number with no mark means an inactive call.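 Rule for the calls: active = mean replicate inhibition at least 50% and at least half of replicates individually reaching 50%; inconclusive = only one of the two criteria met; inactive = neither criterion met.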

Assay: E. coli Tat export inhibitors, primary screen, MC4100, TorA-mCherry reporter, fluorescence, single point (AID 488895);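 note: exported cargo escapes ClpAP degradation while cytoplasmic cargo is degraded and loses fluorescence; 0% = median of neutral control wells and 100% = median of NaSCN control wells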
Conditions: at 10 µM, active compounds read high

Row | Structure (SMILES) | inhibition
1 | O=C(COc1coc(CN2CCN(c3ccccc3)CC2)cc1=O)N1CCc2ccccc21 | -5.1%
2 | CCN(CCn1cccn1)Cc1nc(-c2ccc(C(=O)OC)cc2)no1 | 0.0185%
3 | CCn1ccnc1CN1CCCC(C(=O)c2ccc3c4c(cccc24)CC3)C1 (stereo not given) | -0.858%
4 | COc1cccc(CCNC(=O)COc2cccc3c2OC(C)(C)C3)c1 | -3.07%
5 | CCn1c(CC(=O)Nc2ccccc2)nnc1SCC(=O)N1CCOCC1 | -5.24%
6 | CCCn1c(SCC(=O)c2ccc3c(c2)OCCO3)nnc1C(C)C | 1.9%
7 | Cc1ccc(NC(=O)CN(C)C(=O)c2ccc(Cl)c(S(=O)(=O)NCc3ccco3)c2)cc1 | -9.55%
8 | COc1ccccc1CNS(=O)(=O)c1c(C)[nH]c(C)c1C(=O)N1CCCCC1 | -2.57%
9 | COc1ccc(S(=O)(=O)Nc2cccc3c2O[C@H](CN(C)S(=O)(=O)c2ccc(OC)cc2)[C@@H](C)CN([C@H](C)CO)C3=O)cc1 | 0.274%
10 | CSc1ccc(/C=C/C(=O)NC23CC4CC(CC(C4)C2)C3)cc1 | 1.4%
11 | COc1ccc(C(=O)NCc2ccccc2C)cc1S(=O)(=O)NC1CCCC1 | -5.16%
12 | CCn1cc(/C=C(\NC(=O)c2cc(OC)c(OC)c(OC)c2)C(=O)N2CCN(C)CC2)c2ccccc21 | 6.75%
13 | Oc1ccccc1-c1cc(-c2ccc(Cl)cc2)n[nH]1 | -12.8%
14 | Cc1ccc(Cl)cc1NC(=O)COC(=O)C1CCCCC1 | 6.67%
15 | CC1CCN(C(=S)NC2CC3CCC2C3)CC1 (stereo not given) | -4.26%
16 | COCCCC1CCN(C(=O)C2CCC(=O)N(C3CCCCCC3)C2)CC1 (stereo not given) | 1.02%
17 | O=C(O)CCc1nc2cc(Cl)ccc2n(Cc2ccccc2)c1=O | 3.23%
18 | O=C(Nc1cccc(F)c1)NC1CCCCCCC1 | 3.94%
19 | O=C1CCC/C(=N\NC(=O)NC2CCCCC2)C1 | 4.42%
20 | CC(OC(=O)c1ccc(-n2cnnn2)cc1)C(=O)NCc1ccccc1 (stereo not given) | -2.55%
21 | CCCNC(=O)N1CCC(c2ccc3c(c2)OCO3)CC1 | 3.31%
22 | O=C(NCC(=O)N(Cc1cccs1)C(C(=O)NC1CCCCC1)c1ccco1)c1cccs1 (stereo not given) | 7.02%
23 | CC(C)(C)S(=O)(=O)N1Cc2cc(CO)cc(CCO)c2[C@H]1CCO | -5.8%

Row | Structure (SMILES) | inhibition
24 | O=C(NCCO)C(=O)NCC(c1ccc2c(c1)OCO2)N1CCN(c2ccc(F)cc2)CC1 (stereo not given) | 0.936%
25 | CCN(CC)c1ccc(C(=O)c2cnc(/N=C/N(C)C)s2)cc1 | 12.9%
26 | CCOc1ccc(CCNC(=O)C2CCN(c3ccc(N4CCOCC4)nn3)CC2)cc1OCC | -3.82%
27 | O=C1C(Cl)=C(Oc2ccccc2)C(=O)c2ccccc21 | -14.1%
28 | CC(C)[C@H](NC(=O)N1CCn2c1nc1ccccc12)C(=O)NC1CC1 | 3.55%
29 | CC[C@]12c3[nH]c4cc(CCC(=O)N(C)C)ccc4c3CCN1C(=O)[C@@H](CC(=O)NCCCN(C)C)C[C@@H]2C(=O)N1CCN(C(=O)c2ccco2)CC1 | -1.81%
30 | COc1cc(C2CC(=O)Oc3cc(OC)c(OC)c(OC)c32)cc(OC)c1OC (stereo not given) | 0.529%
31 | Cc1cc(N2CCCC2=O)cc(C)c1S(N)(=O)=O | -6.67%
32 | CC(=O)Nc1ccc(OCCC[n+]2cccc(C(=O)[O-])c2)cc1 | 0.863%
33 | COC(=O)c1c(C)oc(C)c1S(=O)(=O)Nc1ccc(C(C)C)cc1 | 8.29%
34 | CC1C(=O)Nc2ccc(S(=O)(=O)N3CCN(c4ccccc4F)CC3)cc2NC1=O (stereo not given) | 2.39%
35 | CCN1CCN(C(=O)N[C@@H](C(=O)N[C@@H]2C(=O)N3C(C(=O)O)=C(CSc4nnnn4C)CS[C@H]23)c2ccc(O)cc2)C(=O)C1=O | -0.914%
36 | CCOC(=O)c1sc2nc(C)nc(SCC(N)=O)c2c1C | -4.58%
37 | COc1ccc(Cl)cc1NC(=O)CN(C)C(=O)c1ccc2n[nH]nc2c1 | -3.85%
38 | O=C(CNC(=O)c1cc(S(=O)(=O)N2CCOCC2)ccc1N1CCCC1)Nc1ccc(F)c(F)c1 | -7.06%
39 | COC(=O)/C=C(\Oc1ccccc1)C1(O)CCCCC1 | -5.03%
40 | O=C(NCc1ccc(Cl)cc1)c1cc2c(nc3sccn32)s1 | -1.5%
41 | C=CCN(CC=C)CCOc1ccccc1[N+](=O)[O-] | -4.39%
42 | Cc1ccc(C(=O)NC2CCCC(C)C2C)cc1S(=O)(=O)N1CCCCC1 (stereo not given) | -3.8%
43 | COc1ccc(C(=O)O)cc1S(=O)(=O)NC1CCN(Cc2ccccc2)CC1 | -6.45%
44 | CC1CCCCC1NC(=O)Cn1c(=O)cnc2ccccc21 (stereo not given) | 2.53%
45 | NC(=O)CCC(NS(=O)(=O)c1ccc(Cl)cc1)C(=O)NCc1ccccc1Cl (stereo not given) | -7.83%
46 | O=C(COC(=O)c1ccc(N2CCCC2=O)cc1)c1ccc(OC(F)F)cc1 | 6.18%

Row | Structure (SMILES) | inhibition
47 | Cc1ccc(/C=N/NC(=O)COc2ccccc2-c2ccccc2)cc1 | 0.565%
48 | O=C(/C=N/O)Nc1ccccc1 | 1.32%
49 | CCn1cc(C(=O)NCCO)c(=O)c2cc(F)c(N3CCN(C)CC3)cc21 | 81.4% (active)
50 | O=C(NCCCN1CCN(c2ccc(F)cc2)CC1)Nc1ccc([N+](=O)[O-])cc1 | 10.8%
51 | O=C(Nc1nnc(C2=COCCO2)o1)c1ccc([N+](=O)[O-])s1 | -7.65%
52 | N#Cc1nc(N)nc(N(c2ccccc2)c2ccccc2)n1 | -1.07%
53 | OC(COc1ccc(F)cc1Cl)CN1CCc2ccccc2C1 (stereo not given) | 3.62%
54 | CC(C)CN(CC(C)C)C(=O)CN1c2cccc3cccc(c23)S1(=O)=O | 0.144%
55 | COc1cc(C(=O)N2CCN(C/C=C/c3ccccc3)CC2)cc(OC)c1C | 6.19%
56 | NS(=O)(=O)c1cc(C(=O)OCC(=O)NNC(=O)c2ccccc2)ccc1Cl | -3.95%
57 | O=C(c1cc2ccccc2s1)N1CCN(c2ccccn2)CC1 | -5.47%
58 | COCCCNC(=O)C1CC(=O)N(CCc2ccc(F)cc2)C1 (stereo not given) | 3.6%
59 | COC(=O)c1ccc(CN(c2ccccc2OC)S(=O)(=O)c2cccs2)o1 | 22.7%
60 | O=C(CCc1[nH]c2ccccc2c1Sc1ccccc1)N(CCO)CCO | -4.7%
61 | NC(=O)C1(N2CCCCC2)CCN(C(=O)c2ccc(C#Cc3ccccc3)o2)CC1 | -3.45%
62 | COC(=O)c1c(C(=O)OC)c(-c2cccc(C)c2)n2c1CS(=O)C2 (stereo not given) | 4.25%
63 | Cc1cccc(NS(=O)(=O)c2cc(Cl)ccc2Cl)n1 | 1.57%
64 | Cc1ccc(SCC(=O)c2cc(C)c(OC(=S)N(C)C)c(C)c2)cc1 | 5.72%
65 | CC1(C)C(=O)CCC2(C)C1=CCC1C2C(=O)CC2(C)C1CCC2(O)C(=O)CO (stereo not given) | -1.57%
66 | COc1ccc(COCCN2CCN(S(=O)(=O)c3ccccc3)CCC2=O)cc1 | 1.02%
67 | COc1ccc(N2CC(C(=O)NCCN3C(=O)S/C(=C\c4cccnc4)C3=O)CC2=O)c(OC)c1 (stereo not given) | -1.64%
68 | CC1(C)C(=O)C2(CCCCC2)C(=O)OC1c1cccs1 (stereo not given) | 3.17%
69 | O=C1OCC2=C1C(c1ccc(Cl)cc1)c1cc3c(cc1O2)OCO3 (stereo not given) | 2.92%

Row | Structure (SMILES) | inhibition
70 | CCc1ccc(NC(=O)c2ccc(Cn3cc([N+](=O)[O-])cn3)cc2)cc1 | 1.09%
71 | Nc1nc(Sc2ncccc2[N+](=O)[O-])n[nH]1 | -8.21%
72 | COc1ccccc1C(=O)N/C(=C/c1ccc2c(c1)OCO2)C(=O)Nc1cccc(C(=O)O)c1 | 0.855%
73 | COCCCNC(=O)C1CC(=O)N(CCc2ccccc2)C1 (stereo not given) | 4.61%
74 | CCCOc1ccc2c3c(c(=O)oc2c1OCCC)CCC3 | 14.7%
75 | Cc1oc2cc3oc(=O)ccc3cc2c1C | -9.08%
76 | O=C(/C=C/Nc1ccc(S(=O)(=O)Nc2cnc3ccccc3n2)cc1)c1cccnc1 | -0.716%
77 | CCc1nnc(NS(=O)(=O)c2ccc(NC(=S)NC(=O)/C=C/c3cccs3)cc2)s1 | 3.92%
78 | O=C(CCc1nnc2ccc(NCc3ccccc3Cl)nn12)NCC1CCN(C2CCCC2)C1 (stereo not given) | 1.11%
79 | CCC(C)NC(=O)C1c2ccccc2C(=O)N1Cc1ccccc1 (stereo not given) | -2.59%
80 | COCCNc1nnc(SCC(=O)NNC(=O)c2ccco2)s1 | 3.66%
81 | C=CCn1c(SCC(=O)Nc2ccc(NC(C)=O)cc2)nc2sc(C)c(C)c2c1=O | -0.334%
82 | O=C(NCc1ccco1)c1ccc(NS(=O)(=O)c2cccc([N+](=O)[O-])c2)cc1 | -12.7%
83 | O=C(NC(=S)NC1CCSC1=O)c1ccccc1F (stereo not given) | -9.37%
84 | O=C(CNC(=O)OCc1ccccc1)NC1CCCCNC1=O (stereo not given) | 10.8%
85 | CC1(C)O[C@@H]2[C@H](O1)[C@@H](COS(=O)(=O)O)O[C@H]2n1ccc(=O)[nH]c1=O | -1.01%
86 | COC(CCN(C)C)(c1ccccc1)c1ccccc1 | -2.82%
87 | CCC(C)(C(=O)NC1CCCCC1)N(C)C(=O)c1ccc2c(c1)OCO2 (stereo not given) | 4.87%
88 | C=CCCC(=O)N1C[C@H]2CON(C)[C@H]2C[C@H]1c1cccc(Nc2ccccc2)c1 | 1.87%
89 | COc1ccc(C2NCCCC2c2ccccc2)cc1 (stereo not given) | 0.669%
90 | Cc1cc(C)cc(C(=O)N2CCN=C2SCc2ccc([N+](=O)[O-])cc2)c1 | 7.58%
